Assay outcomes from PubChem.
MCF10A rerep: A quantitative high throughput screen for small molecules that induce DNA re-replication in MCF 10a normal breast cells. MCF 10A DNA re-replication, Hoechst nuclear intensity, 48 h. Potency, µM (highest dose often 46.1 µM), usual class: activators. 350,000 tested, 2.9% active; also: nearly all actives have a fitted effect of over 50% in size
ATXN viability: Viability Counterscreen for Primary qHTS for Inhibitors of ATXN expression. S2 cells (HEK-293 line with an ATXN2-luciferase reporter) viability, CellTiter-Fluor protease fluorescence, 24 h. Potency, µM (top dose mostly 56.7 µM), usual class: cytotoxic. 400,000 tested, 0.49% active. AID 651635, 2014; also: nearly all actives have a fitted effect of over 40% in size
PINK1 expr mod: A Quantitative High throughput Screen to Identify Chemical Modulators of PINK1 Expression. PINK1 immunofluorescence, high-content cytometry, 24 h. 410,000 tested, 0.2% active. Potency, µM (doses to about 76.6 µM), most hits filed as activators; active = well fitted activation curve with a large enough effect; inconclusive = small, poorly fitted or top-dose-only effect; cell line not stated here; also: nearly all actives have a fitted effect of over 65% in size
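Readout is PINK1 immunofluorescence, quantified alongside mitochondrial, cell and nuclear markers by laser-scanning microplate cytometry. Cells from a stable line were exposed to compound titrations (5 concentrations) for 24 hours, with CCCP controls.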
SW480 rerep: A quantitative high throughput screen for small molecules that induce DNA re-replication in SW480 colon adenocarcinoma cells. SW480 DNA re-replication, Hoechst DNA content imaging, 48 h. Potency, µM (series often up to 46.1 µM), usual class: activators. 340,000 tested, 1.8% active. AID 624297, 2012; also: nearly all actives have a fitted effect of over 55% in size
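Compounds, transferred as 23 nL by pin tool, were incubated with cells for 48 hr; DNA content per nucleus was then quantified by Hoechst staining and fluorescence plate imaging.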
IL1B secr inh: qHTS for Inhibitors of Inflammasome Signaling: IL-1-beta AlphaLISA Primary Screen | THP-1 LPS/ATP IL-1B secretion, AlphaLISA, 16 h; active compounds read low | activity change, % at 57.5 µM | 360,000 tested, 4.7% active | AID 743279, 2014; in the data active = activity change below about -50%; inconclusive = mostly about -30% to -49%
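Secreted IL-1B measured by AlphaLISA bead assay after 16 h compound exposure of THP-1 cells; compounds (final up to 57.5 uM) added 1 h before LPS (250 ng/mL) and ATP (1.25 mM) stimulation; lower signal means less secretion.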
ATXN2 expr inh: Primary qHTS for Inhibitors of ATXN expression; Potency, µM (titrated, usually from 57 µM), usual class: inhibitors; 360,000 tested, 0.72% active; HEK-293 ATXN2-luciferase reporter, luminescence, 24 h; also: nearly all actives have a fitted effect of over 55% in size
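qHTS (up to 57 uM final) was run with 24 h compound exposure of reporter cells at 37 °C. Each well was multiplexed: SteadyGlo luminescence measured ATXN2-luciferase expression after a fluorogenic Gly-Phe-AFC viability readout (25 uM final).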
Numbers stand for hits; i = inactive; ? = inconclusive; nt = no result shown; [ ] = another dose, or the depositor's remark. Compounds with a hit are over-represented: about 7.1% of the library has one in this group of screens. Unless noted, calls follow the shape of the dose curve; as a rule, active = well fitted curve in the direction sought with a large enough effect; inconclusive = small, poorly fitted or top-dose-only effect, or another doubt; inactive = no such curve, though single readings can be large; an effect the other way counts as inactive or inconclusive.

SMILES | MCF10A rerep | ATXN viability | PINK1 expr mod | SW480 rerep | IL1B secr inh | ATXN2 expr inh
Cc1cc(C(=O)CN2C(=O)C(=O)N(Cc3ccccc3)C2=O)c(C)n1CC1COc2ccccc2O1 (centres undefined) | 4.6µM | i | i | i | i | i
COc1ccc(CNc2ncnc3c2c(-c2ccccc2)cn3-c2ccccc2)cc1 | nt | i | i | nt | nt | i
COc1ccc(C[C@H]2CN3C(=NC[C@@H]3Cc3ccccc3)N2CCNC(=O)c2ccc(C)c(Br)c2)cc1 | i | nt | i | i | -52 | 22µM
COC(=O)c1ccc(CSc2nc3sc(C(=O)O)c(C)c3c(=O)[nH]2)cc1 | i | i | i | i | i | i
Cc1cccn2c(=O)cc(CSc3nnc(NC(=O)COc4ccc(F)cc4)s3)nc12 | nt | nt | i | nt | nt | nt
O=C1CCNc2ccc(-c3ccccc3)cc21 | 23µM | i | i | i | i | ?
COc1ccc(NCc2ccc(OC)c(Cn3ccnc3)c2)c(OC)c1 | i | i | i | i | -69 | i
COc1ccc(CNC(=O)Cc2c(C(=O)O)c(C)cn2C)cc1 | nt | i | i | nt | nt | i
Cn1cccc1-c1cc(C(=O)N/N=C/C=C/c2ccccc2)[nH]n1 | i | i | i | i | -90.5 | i
CC(=O)[C@]1(O)Cc2c(O)c3c(c(O)c2[C@@H](O[C@H]2C[C@H](N)[C@@H](O)[C@H](C)O2)C1)C(=O)c1ccccc1C3=O | nt | nt | nt | nt | nt | 0.14µM
COc1ccc(CCNC(=O)CCn2c(=O)c3ccccc3n(Cc3ccccc3C)c2=O)cc1OC | nt | i | i | nt | nt | i
O=C(CSc1nc2ccccc2[nH]1)Nc1nc(-c2cccc(Br)c2)cs1 | i | i | i | i | i | i
COc1ccc(C(=O)NC(=S)NNC(=O)c2cnccn2)cc1 | 6.5µM | i | i | i | i | ?
COc1ccc(Cl)cc1NC(=O)CSC1=Nc2ccccc2C2=NC(CC(=O)NCc3cccs3)C(=O)N12 (centres undefined) | nt | ? | i | nt | nt | i
COCc1cc(C)n(CC(=O)NCc2ccccc2)c(=O)c1C#N | i | i | i | 18µM | i | i
CCc1noc(-c2ccc(NC(C)c3ccccc3)c([N+](=O)[O-])c2)n1 (centres undefined) | nt | i | i | nt | nt | i
O=C(c1ccccc1)C1CCN(C(=O)c2ccc(Cl)cc2)CC1 | i | i | i | i | i | i
c1cc2c(cc1C1CCCCC1)c1c3n2CCN=C3CCC1 | 16µM | i | i | 21µM | ? | i
Cc1ccc(S(=O)(=O)N2CC3(O)CN(C(=O)OC(C)C)N(C(=O)OC(C)C)CC3(OC(=O)NCc3ccco3)C2)cc1 (centres undefined) | nt | i | i | nt | -56 | i
c1ccc(-c2nnc(-c3c[nH]c4ccccc34)nc2-c2ccccc2)cc1 | i | i | i | i | nt | i
CC1=NN(C(=O)c2cccc(Cn3nc(C)c([N+](=O)[O-])c3C)c2)C(O)(C(F)(F)F)C1 (centres undefined) | 5.8µM | i | i | ? | i | i
CCO[C@H]1OC(C(=O)N2CCN(Cc3ccc4c(c3)OCO4)CC2)=C[C@@H](c2cn(C(C)=O)c3ccccc23)[C@@H]1CCCO | i | ? | i | i | ? | i
Cc1ccc(C(=O)Nc2ccc(NC(=O)c3ccco3)c(C)c2)cc1 | i | i | i | i | -59.3 | i
CCOc1ccc2c(c1)c(=O)c(C(=O)c1ccc(CC)cc1)cn2CC(=O)Nc1ccc2c(c1)OCCO2 | nt | i | i | nt | nt | i
CCn1c(=O)c2ccccc2n(Cc2cccc([N+](=O)[O-])c2)c1=O | i | i | i | i | -50 | i
SMILES | MCF10A rerep | ATXN viability | PINK1 expr mod | SW480 rerep | IL1B secr inh | ATXN2 expr inh
O=C(O)CSc1c[nH]c2ccccc12 | i | i | i | i | i | i
CC(C)CN(C[C@H](O)[C@H](Cc1ccccc1)NC(=O)O[C@H]1CCOC1)S(=O)(=O)c1ccc(N)cc1 | nt | nt | nt | nt | nt | i
Cc1ccc(OCc2nnc(SCC(=O)c3ccccc3)n2-c2ccccc2)cc1 | ? | i | i | i | -56 | i
Cc1cc(C)nc(SC2=CS(=O)(=O)c3ccccc32)n1 | 16.4µM | ? | i | 20.6µM | -97.7 | ?
COCCNC(=O)CCCn1c(SCc2ccccc2C)nc2c(sc3ccccc32)c1=O | nt | nt | i | nt | nt | nt
Cc1cccc(Nc2nnc(SCC(=O)NC(=O)Nc3ccc4c(c3)OCCO4)s2)c1 | 23µM | i | i | ? | i | ?
Cc1ccc(OC/C(=N\O)C(C)(C)C)c([N+](=O)[O-])c1 | i | i | i | i | -82.3 | i
CC[C@]12c3[nH]c4cc(-c5ccco5)ccc4c3CCN1C(=O)[C@@H](CC(=O)NCCc1ccccn1)C[C@@H]2C(=O)N1CCN(C(=O)C2CC2)CC1 | i | i | i | ? | i | i
COc1ccc(CCNCC(=O)Nc2c(C)cc(C)cc2C)cc1OC | i | i | i | i | i | i
Cc1ccc(-c2cc(C(F)F)n3ncc(C(=O)N4CCCc5ccccc54)c3n2)cc1 | i | ? | i | i | i | i
COc1cc(=O)n2c(c1C(=O)N(C)Cc1cscn1)CCN(Cc1ccc3c(c1)OCCO3)CC2 | nt | i | i | nt | nt | nt
Cc1ccc(C(=O)Nc2ccccc2C(=O)N2CC3(C)CC2CC(C)(C)C3)cc1 (centres undefined) | 25.9µM | i | i | ? | i | i
O=C1CC(c2nc3ccccc3n2CCCCOc2ccccc2)CN1c1ccccc1Cl (centres undefined) | nt | 28.2µM | i | nt | nt | ?
CN(C)c1ccc(N=c2sc3ccccc3n2C)cc1 | i | i | nt | ? | -51 | i
COc1cc(/C=N/Nc2ccc(F)cc2F)cc(OC)c1O | 16µM | i | i | i | -89 | i
CCOC(=O)c1c(C)c(-c2ccccc2)n(CC(=O)Nc2cc(C)ccc2OC)c1C | nt | i | i | nt | nt | i
Cc1ccsc1C(=O)N1CCC1(C)C(=O)Nc1cccc(C#N)c1 (centres undefined) | nt | i | i | nt | i | i
CCOC(=O)CCCc1sc(N)nc1-c1[nH]c(=O)[nH]c1C | i | i | i | ? | -83 | i
COc1ccc2c(c1)-c1nc(-n3ncc(C(=O)NCc4cccnc4)c3C3CC3)ncc1CC2 | nt | i | i | nt | nt | nt
Cc1ccc(OCCCCn2ccnc2C)c(C)c1 | 14.6µM | ? | i | i | -55.8 | i
Cc1cc(NC(=O)CSc2nc(-c3cccs3)nc3ccccc23)no1 | 15µM | ? | i | 5.8µM | i | i
CCOC(=O)c1cnc2c(C)c(Cl)ccc2c1Nc1ccc(N2CCOCC2)cc1 | nt | i | i | nt | nt | i
COc1ccc(NS(=O)(=O)c2ccc3c(c2)n(C)c(=O)n3C)cc1 | 5.8µM | i | nt | i | -70.4 | i
CC(C)(C)OC(=O)N1CCC(c2c(C(=O)NC3CCCCC3)cnn2-c2cccc(Cl)c2)CC1 | nt | nt | i | nt | nt | nt
Cc1ccc(N(Cc2cc3cc(C)ccc3[nH]c2=O)S(=O)(=O)c2ccccc2)cc1 | ? | i | i | 18.4µM | i | i
c1nc(NCc2ccc3c(c2)OCO3)c2[nH]cnc2n1 | nt | nt | i | nt | nt | nt
